Results as given in PubChem BioAssay AID493200 (National Center for Advancing Translational Sciences (NCATS), 2011).
Records with an inconclusive call do not appear. Where a call stands in place of a potency, no number is given. The source made the active and inactive calls. Calls follow the shape of the dose curve; as a rule, active = well fitted activation curve with a large enough effect; inconclusive = small, poorly fitted or top-dose-only effect; inactive = no such curve, though single readings can be large or run the other way.

test: qHTS Assay for Rab9 Promoter Activators: Initial hit validation from the primary screen; conditions: Huh7 Rab9 promoter luciferase reporter, 24 h; series mostly up to 46.1 µM
From the text: NIH Chemical Genomics Center [NCGC] NIH Molecular Libraries Probe Production centers Network [MLPCN] MLPCN Grant: MH089537-01 Assay Submitter (PI): Yiannis A. Ioannou NCGC Assay Overview: Niemann Pick Type C (NPC) is a rare neurodegenerative lipidosis that is characterized by lipid storage in the endosomal/lysosomal system. Treatment modalities for this devastating disease are currently non-existent due to the severe obstacles associated with accessing the central nervous system with proteins or genes (Ioannou, 2000). We have developed a new paradigm, termed "Orphan Receptor Bypass Therapy" (ORByT), to address these disorders. This paradigm posits the existence of endogenous "suppressor" proteins whose expression can dramatically improve LSD pathogenesis. The goal is the identification/discovery of small chemical compounds that can modulate the expression of these proteins and provide a new treatment modality for these devastating disorders. One such protein whose overexpression reverses aspects of the NPC phenotype is Rab9. We have developed and optimized a cell based luciferase reporter assay in 1536 well format for the identification of up-regulators of the Rab9 promoter. This assay presents data on the validation of hits from the primary screen.
The Rab9 promoter is cloned in front of the luciferase reporter gene, therefore […] promoter activation results in luciferase expression. Frozen stock of the Rab9 promoter transfected Huh7 cells were obtained from the laboratory of Dr. Yiannis Ioannou (The Mount Sinai School of Medicine, New York, NY). Cells were propagated and maintained at NCGC in medium containing RPMI-1640 supplemented with 10% FBS, 2mM L-glutamine, and 50ug/ml penicillin/streptomycin. Cells were harvested in and plated for assays in OP-MEM I reduced-serum medium supplemented with 10% FBS. The Amplite luciferase reporter gene assay kit was purchased from ABD Bioquest and prepared/stored according to manufacturers recommendations. qHTS Assay Setup: 1.Dispensed 5ul of Huh7 cells stably expressing Rab9-luciferase at a density of 1500 cells per well 1536-well plates. 2.Incubate cells at 37C, 5% CO2, and 95% humidity for 2 hours. 3.Transferred 23nl per well of compound in DMSO solution. 4.Incubated at 37C, 5% CO2, and 95% humidity for 24 hours. 5.Dispensed 3ul per well of Amplite reagent(ABD Bioquest) per well. 6.Incubate at ambient for 10 minutes. 7.Read using the luminescence protocol on the ViewLux plate reader (Perkin Elmer).
Potency is read from the fitted curve at half-maximal effect.

Structure (SMILES) | Potency
COc1ccccc1NC(=S)NCc1ccc(Cl)cc1 | inactive
Fc1ccc(-c2nc3nc4ccccc4nc3n2Cc2ccco2)cc1 | inactive
COc1cccc(C2Nc3ccccc3NC3=C2C(=O)CC(C)(C)C3)c1 (stereo not given) | inactive
CCCc1cc(C(=O)Nc2ccccc2SC)no1 | 25000 nM (active)
O=C(CCCN1C(=O)C(c2ccccc2)Oc2cccnc21)Nc1ccccc1Cl (stereo not given) | inactive
O=C(CCN1C(=O)c2ccccc2C1=O)Nc1ccc(-c2nc3ccccc3s2)cc1 | 281 nM (active)
C=CCn1c(C)nnc1SCC(=O)Nc1nccs1 | inactive
Cc1ccc(N=Cc2sc(O)c3ccccc23)c(C)c1 | 2230 nM (active)
COC(=O)CSc1nc2cc3c(cc2cc1C#N)OCO3 | 353 nM (active)
S=C1NCN(CCc2ccccc2)CN1Cc1ccccc1 | inactive
N#C/C(=C\c1ccc[nH]1)C(=O)Nc1ccccc1Cl | 3530 nM (active)
Cc1cccc(N2CCN(C(=S)c3ccccc3)CC2)c1 | inactive
COc1ccc(OC)c(S(=O)(=O)N2CCN3CCCC3C2)c1 (stereo not given) | inactive
COCCn1c(SCc2ccc(C(=O)OC)o2)nc2cc(Cl)ccc2c1=O | inactive
CCOC(=O)c1ccc(-c2nnc(-c3ccc(Cl)cc3Cl)o2)cc1 | 705 nM (active)
COc1ccc(S(=O)(=O)N2CCCC(C(=O)NCc3ccncc3)C2)cc1Cl (stereo not given) | inactive
COc1ccc(-c2nnc(SCC(=O)/C(C#N)=C(\C)N)o2)cc1 | 315 nM (active)
COc1ccc(-c2csc(N(CCCN(C)C)C(=O)c3ccccc3C)n2)cc1 | inactive
Cn1c(CCN2CCN(c3ccccc3)CC2)nc2cc(NC(=O)c3ccco3)ccc21 | inactive
CCCOC(=O)Cn1cnc2scc(-c3ccc(OC)cc3)c2c1=O | inactive

Structure (SMILES) | Potency
CC(=O)c1cccc(NC(=O)N2CCOCC2)c1 | inactive
Cc1cccc(NC(=O)CSc2nc3ccccc3o2)c1 | inactive
CCN(CC(=O)N(CC(C)C)c1c(N)n(CC(C)C)c(=O)[nH]c1=O)Cc1nc2ccccc2c(=O)[nH]1 | inactive
COc1ccc(/C=C\C(=O)c2c(O)ccc3c(C)cc(=O)oc23)cc1OC | inactive
O=C(Nc1ccc(-c2nc3cccnc3s2)cc1)c1ccc(Cl)nc1 | 888 nM (active)
COCCNC(=O)CN1C(=O)NC(c2ccccc2)(c2ccccc2)C1=O | inactive
Cc1nnc2n(c1=O)N=C(c1ccc(Cl)cc1)CS2 | 888 nM (active)
Nc1ccccc1C(=O)N/N=C1/C2CN3CCN(C2)CC1(Cc1ccccc1)C3 | inactive
CC(=O)NC(CCCN1C(=O)c2ccccc2C1=O)c1nnn(C)n1 (stereo not given) | inactive
OCCC1CN(Cc2nc3ccccc3s2)CCN1C1CCCC1 (stereo not given) | inactive
COc1ccccc1OCCCC(=O)NCc1ccco1 | inactive
CC(C)CC(=O)N1CCN(c2ccc(NC(=O)c3ccco3)cc2)CC1 | inactive
Cc1noc(/C=C/N(C)C)c1S(=O)(=O)N1CCCC(C(=O)N2CCCCC2)C1 (stereo not given) | inactive
CCCN(CCC)CCCNC(=O)c1cc2cc3ccc(Cl)cc3nc2o1 | inactive
Cc1ccc(C(=O)Nc2ccc(N3CCN(C)CC3)nc2)cc1 | 25000 nM (active)
Nc1c(N(CCO)C(=O)/C=C/c2ccco2)c(=O)[nH]c(=O)n1Cc1ccccc1 | inactive
COc1ccc(-n2c(N)c(C(=O)NCc3ccco3)sc2=S)cc1 | inactive
O=C(CSc1nnc(-c2ccccn2)o1)Nc1ccccc1Cl | 888 nM (active)
O=C(NCCc1ccccc1)c1cc2ncc(Br)cn2n1 | 25000 nM (active)
Cc1ccc2c(c1)sc1nc(=O)n(-c3ccccc3)c(=O)n12 | 499 nM (active)
